Experimental data as given in PubChem BioAssay AID624330 (Southern Research Specialized Biocontainment Screening …, 2012).
About 2,100 (0.62%) of roughly 340,000 compounds were called active.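 How the source made its calls: active means first-screen hits whose inhibition reached a set limit at any dose in the follow-up dose series; inconclusive means inhibition above the set first-screen limit but never retested; inactive means the rest.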 These entries were drawn from the full list. Measured potencies and affinities stand elsewhere.

target: Rac GTPase-activating protein 1 (Homo sapiens) (UniProt Q9H0H5); assay: blockers of MgcRacGAP-driven Rac1 GTP hydrolysis – biochemical, ADP Hunter fluorescence, primary and confirmatory, confirmation (AID 624330); conditions: MgcRacGAP-stimulated Rac1 GTP hydrolysis, at 30 µM, stronger effect = higher value, GST-tagged Rac1 F28L mutant substrate;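 further: fluorescence reports GDP produced by GAP-driven GTP hydrolysis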
Sequence (Q9H0H5 whole entry, looked up): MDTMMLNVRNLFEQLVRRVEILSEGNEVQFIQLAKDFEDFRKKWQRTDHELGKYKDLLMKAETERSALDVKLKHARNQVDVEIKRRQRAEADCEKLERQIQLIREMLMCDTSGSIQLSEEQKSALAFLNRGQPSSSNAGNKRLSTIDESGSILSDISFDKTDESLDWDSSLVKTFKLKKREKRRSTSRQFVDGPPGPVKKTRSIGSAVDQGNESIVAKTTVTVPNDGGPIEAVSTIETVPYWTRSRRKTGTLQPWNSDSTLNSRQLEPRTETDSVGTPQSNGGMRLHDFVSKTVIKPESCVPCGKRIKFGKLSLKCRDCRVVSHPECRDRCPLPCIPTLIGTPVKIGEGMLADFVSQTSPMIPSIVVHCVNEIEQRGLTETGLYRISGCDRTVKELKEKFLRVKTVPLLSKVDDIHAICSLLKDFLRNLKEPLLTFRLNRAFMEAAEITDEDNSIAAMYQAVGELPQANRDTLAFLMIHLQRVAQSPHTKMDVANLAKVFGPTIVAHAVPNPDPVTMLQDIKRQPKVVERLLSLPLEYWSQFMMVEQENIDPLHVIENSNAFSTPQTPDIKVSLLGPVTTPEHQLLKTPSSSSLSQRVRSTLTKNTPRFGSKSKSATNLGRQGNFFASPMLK

inhibition, inactive:
Cc1cccc(NC(=O)CNC(=O)c2ccc(-n3cncn3)c([N+](=O)[O-])c2)c1C 0.04%
Cc1cc(OC(C)C(=O)NCc2cccnc2)c2c(C)cc(=O)oc2c1 (stereo not given) 3.28%
CC(NS(=O)(=O)c1ccc2c(c1)C(C)(C)C(=O)N2C)c1ccccc1 (stereo not given) 3.16%
N/C(=N\c1nc2c(c(=O)[nH]1)CCC2)Nc1ccccc1C(F)(F)F -0.36%
CSc1nc2c(c(=O)[nH]c(=O)n2C)n1Cc1ccc(Cl)cc1 11.4%
Cn1c(=O)[nH]c(=O)c2c1nc(Br)n2Cc1ccc(Cl)cc1 8.01%
O=C(O)CCC(=O)Nc1cccc(-c2nc3ccccc3o2)c1 -9.77%
CCN(CC)S(=O)(=O)c1ccc2c(c1)c(=O)c(C(=O)N1CCN(c3ccccc3)CC1)cn2C 1.44%
CN(C)CCCN1c2ccccc2Sc2ccc3ccccc3c21 15.1%
CCN(CC)CCN1c2ccccc2Sc2ccc3ccccc3c21 10.6%
OC(CNCC1(N2CCCCC2)CCCCC1)COc1ccc(Cl)cc1Cl (stereo not given) 17.6%
COc1cc(C(C)=O)ccc1OCC(O)CNCC1(N2CCCCC2)CCCCC1 (stereo not given) 27.1%
O=C(NCC1CCCO1)c1cc(C(=O)C2CCCCC2)c[nH]1 (stereo not given) 4.74%
CCCCCOC(=O)CSc1nc2c(c(=O)[nH]c(=O)n2C)n1Cc1ccc(Cl)cc1 1.35%
O=C(CSc1ccc(-c2ccco2)nn1)Nc1ccc(F)cc1F 9.4%
COc1ccc(/C=C/C(=O)CCC(=O)O)cc1 2.46%
Cc1ccc(N2CC3=C(C2=O)C(c2ccccc2)NC(=O)N3C)cc1 (stereo not given) 6.8%
CN1C(=O)NC(c2ccc(O)cc2)C2=C1CN(c1ccccc1)C2=O (stereo not given) 10.4%
CSc1ccccc1NC(=S)Nc1cc(C)cc(C)c1 9.21%
COc1ccc(S(=O)(=O)N2CCOCC2)cc1NC(=O)Cc1ccccc1Cl 5.39%
CCN(CC)c1ccc(NC(=O)c2cncc(Br)c2)cc1 30.6%
CCN(CC)c1ccc(CNc2ccc(Br)cn2)cc1 4.81%
O=S(=O)(Nc1nc2c(s1)CCCC2)c1ccc2ccccc2c1 8.29%
O=S(=O)(NC1=NCCCCC1)c1ccc2ccccc2c1 2.56%
Nc1nc2cc(S(=O)(=O)NC3=NCCCCC3)ccc2s1 38.9%
CCc1ccc(C(=O)OCC(=O)Nc2cccc(S(=O)(=O)NC3=NCCCCC3)c2)cc1 5.3%
Cc1ccc(-c2cc(C(=O)N3CCCC3)c3ccccc3n2)s1 3.87%
CCCCn1c(N)c(N(CCOC)C(=O)CSc2ccc([N+](=O)[O-])cc2)c(=O)[nH]c1=O 9.47%
CC1CC1C(=O)OCC(=O)NNC(=O)c1ccc([N+](=O)[O-])cc1 (stereo not given) 2.78%
Cc1ccc(-c2cc(C(=O)N/N=C/c3c(C)nn(-c4ccccc4)c3C)n[nH]2)s1 3.04%
CC(C)NC(=O)N(C)C[C@H]1Oc2ccc(NS(=O)(=O)c3cn(C)cn3)cc2C(=O)N([C@H](C)CO)C[C@@H]1C 12.3%
Cc1cc(Br)ccc1NCc1ccccn1 23.4%
O=C(CN1CCN(S(=O)(=O)c2ccc(Br)cc2)CC1)Nc1ccc(F)cc1F 7.71%
CC1(C)CC(=S)Nc2ccccc2S1 2.74%
CC1(C)CNc2cc([N+](=O)[O-])ccc2S1 9.53%
CSc1ncccc1C(=O)NC1CCCc2c1cnn2-c1ccc(C)c(C)c1 (stereo not given) 3.32%
CCOc1cc(/C=N/n2c(C)nc3sc(C)c(C)c3c2=O)ccc1O 10%
CCOc1cc(C=NN2CCCCCC2)ccc1O 30.4%
CCOc1cc(/C=N/N=C/c2ccc(O)c(OCC)c2)ccc1O 9.66%
CCOc1cc(/C=N/n2cnnc2)cc(Br)c1O 14.1%
CN(C)c1nc(C(=O)O)nc(N2CCOCC2)n1 7.25%
CN(C(=O)c1ccc(NC(=O)Cc2ccc(NC(=O)C3CCCN(C(=O)C4CCCCC4)C3)cc2)cc1)C1CCCC1 (stereo not given) 9%
O=C(Nc1cccc(NS(=O)(=O)c2ccc(S(=O)(=O)NC3CC3)cc2)c1)c1ccccn1 11.8%
NC(=O)CSc1nnc(NC(=O)c2cccc(S(=O)(=O)N3CCCCC3)c2)s1 7.47%
Cc1c(Cl)cccc1NC(=S)NC1CCCC1 8.99%
CN(c1nc(-c2ccccc2)cs1)C1CCS(=O)(=O)C1 (stereo not given) 8.88%
CN(C(=O)c1cccnc1)c1nc(-c2ccccc2)cs1 0.25%
c1ccc(-c2nc(-c3cccnc3)cs2)cc1 7.12%
Nc1nc(-c2cccs2)cs1 18.1%
c1csc(-c2csc(-c3cccs3)n2)c1 7.41%
Oc1ccc(Nc2nc(-c3cccs3)cs2)cc1 19.4%
Cc1cc(O)ccc1Nc1nc(-c2cccnc2)cs1 28.4%
CN(C(=O)c1ccco1)c1nc(-c2ccccc2)cs1 8.31%
COc1cc(OC)c(C(=O)NCCCn2ccnc2)cc1OC 3.26%
O=C(Nc1cccnc1)c1ccco1 -3.68%
CC(=O)N(C)c1ccc(NC(=O)Cc2cccs2)cc1 -7.79%
COC(=O)Cn1c2c(c3cc(C)ccc31)CCCC2NC(C)c1ccccc1 (stereo not given) 12.5%
CCOc1ccc2nc(N3C(=O)C(O)=C(C(=O)c4ccco4)C3c3ccco3)sc2c1 (stereo not given) 10.3%
Cc1ccc2nc(N3C(=O)C(O)=C(C(=O)c4ccc(C)o4)C3c3ccco3)sc2c1 (stereo not given) 14.4%
CCN1CCN(C(c2cccnc2)c2c(NC(=O)c3ccco3)sc(C)c2C)CC1 (stereo not given) 3.07%
O=[N+]([O-])c1ccc(O)c(CNCc2ccccc2)c1 5.59%
CC1CCCC(C)N1/N=C/c1ccc(O)cc1 (stereo not given) 21.4%
Oc1c(C=Nc2ccccc2)sc2ccccc12 6.75%
Oc1ccc(C=NC2CCCCC2)cc1 -1.9%
Oc1ccc(N=Cc2ccc(OCc3ccccc3)cc2)cc1 9.78%
